An excerpt weighted towards active compounds, which were near 2.6% of everything screened.
AmpC nodet inh: Promiscuous and Specific Inhibitors of AmpC Beta-Lactamase (assay without detergent). AID 585, 2007. AmpC nitrocefin hydrolysis, absorbance 480 nm, no detergent. Potency, µM (highest dose often 28.7 µM), inactives show top-dose activity change, negative = inhibition. actives 1.8% (n = 71,000). P00811; further: % of control where 0% means no effect
Target sequence (P00811 whole entry, looked up): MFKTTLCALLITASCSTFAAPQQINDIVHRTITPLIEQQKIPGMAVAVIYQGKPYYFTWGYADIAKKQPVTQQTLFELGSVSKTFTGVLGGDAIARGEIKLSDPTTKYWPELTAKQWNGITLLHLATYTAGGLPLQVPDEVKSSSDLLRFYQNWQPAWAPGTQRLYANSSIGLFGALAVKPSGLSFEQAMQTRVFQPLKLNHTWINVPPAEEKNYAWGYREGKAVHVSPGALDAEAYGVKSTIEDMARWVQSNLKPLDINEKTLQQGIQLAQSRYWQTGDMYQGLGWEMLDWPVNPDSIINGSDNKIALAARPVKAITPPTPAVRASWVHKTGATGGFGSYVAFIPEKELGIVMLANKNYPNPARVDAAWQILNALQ
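AmpC, 20 mM phosphate pH 7.0; 15 min cpd preinc, RT; start with nitrocefin (800 uM stock); A480 kinetic read, 20 s intervals, 4 min. No-enzyme wells = negative control.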
SmPrx2 inh: Schistosoma Mansoni Peroxiredoxins (Prx2) | Schistosoma mansoni peroxiredoxin 2 (Prx2) | S. mansoni Prx2 activity coupled to TGR/GSH (TGR is thioredoxin glutathione reductase), NADPH fluorescence loss, qHTS | Potency, µM | actives 0.07% (n = 65,000)
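Coupled assay in which S. mansoni TGR passes NADPH reducing equivalents via glutathione to Prx2, which reduces H2O2. Compounds were preincubated 15 min at room temperature with 25 nM TGR/50 nM Prx2 mix. Kinetic NADPH fluorescence loss (ex 365/em 450 nm) was monitored.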
LT uptake inh: qHTS Assay for Anthrax Lethal Toxin Internalization | Cells, anthrax lethal toxin internalization, FRET ratio (460/530) | Potency, µM (titrated, usually from 40 µM), without a hit: at the highest dose activity change, negative = inhibition, actives largely listed as inhibitors | actives 0.67% (n = 70,000); further: on the % scale 0 is the no-effect control and ±100 the full control effect; nearly all actives have a fitted effect of over 50% in size
AmpC inh det: Promiscuous and Specific Inhibitors of AmpC Beta-Lactamase (assay with detergent); P00811; purified AmpC, nitrocefin hydrolysis with detergent; Potency, µM (series often up to 28.7 µM), inactives show at the top dose activity change, negative = inhibition; actives 0.09% (n = 71,000); active means well fitted curve in the direction sought with a large enough effect; inconclusive means small, poorly fitted or top-dose-only effect; further: on the % scale 0 is the no-effect control and ±100 the full control effect
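E. coli AmpC (5.3 nM) in 20 mM phosphate pH 7.0 with 0.01% Triton X-100, preincubated 15 min RT with compound; nitrocefin (2 uL of 800 uM stock) hydrolysis followed by 480 nm absorbance every 20 s over 4 min.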
Active calls of the source: *; ? = inconclusive; nt = no result given; [ ] = remark or other dose. Unless noted, the call rests on the fitted dose curve. Potency means the concentration at half of the fitted maximal effect.

SMILES	AmpC nodet inh	SmPrx2 inh	LT uptake inh	AmpC inh det
CC1(C(=O)NCc2cccnc2)CCC(=O)N1Cc1cccs1 (configuration not stated)	3.98µM*[single pt active]	>57	0.2%	14.0%
Cc1cccc(NC(=O)C2CCN(S(=O)(=O)c3cccc4nsnc34)CC2)n1	8.1%	>57	19.4%	-0.3%
Cn1nc(OCC(N)=O)ccc1=O	4.6%	>57	-5.9%	-5.2%
COc1ccc(-c2nc(CS(=O)CC(=O)NCc3ccco3)c(C)o2)cc1OC (configuration not stated)	3.98µM*[single pt active]	>57	-2.1%	11.7%
CCOC(=O)C1CCN(c2c(N3CCCC(C(=O)OCC)C3)c(=O)c2=O)CC1 (configuration not stated)	15.0%	>57	?	4.4%
O=C1C2C3C=CC(C3)C2C(=O)N1CCCCN1C(=O)C2C3C=CC(C3)C2C1=O (configuration not stated)	1.4%	>57	-2.3%	-3.5%
Cc1c(C(=O)OCc2ccccc2)[nH]c2c1C(=O)CC(c1ccco1)C2 (configuration not stated)	12.6µM*[single pt active]	>57	?	0.8%
Cn1c(=O)oc2cc(S(=O)(=O)N3CCC(C(=O)NCC4COc5ccccc5O4)CC3)ccc21 (configuration not stated)	3.98µM*[single pt active]	>57	-11.7%	12.3%
CC(=O)O[C@H]1C(=O)[C@]2(C)[C@H]([C@H](OC(=O)c3ccccc3)[C@@]3(O)C[C@H](OC(=O)[C@@H](O)[C@@H](NC(=O)c4ccccc4)c4ccccc4)C(C)=C1C3(C)C)[C@]1(OC(C)=O)CO[C@@H]1C[C@@H]2O	117.4%	>57	?	2.1%
O=S(=O)(c1ccccc1)N1CCC2(CCCN(c3ccccc3)C2)CC1	3.5%	>57	?	0.7%
O=C(O)CCC/C=C\C[C@H]1[C@@H](/C=C\[C@@H](O)C2Cc3ccccc3C2)[C@H](F)C[C@H]1O	14.0%	>57	5.5%	0.3%
COc1ccc(NC(=O)c2cc(-c3cc(C)ccc3O)n[nH]2)cc1Cl	-12.0%	>57	?	-3.3%
N[C@@H](CNO)C(=O)O	0.4%[5.75 µM]	>57	-7.2%[8 µM]	-2.1%[5.75 µM]
CN[C@@H](CC(C)C)C(=O)N[C@@H]1C(=O)N[C@H](CC(N)=O)C(=O)N[C@H]2C(=O)N[C@H]3C(=O)N[C@H](C(=O)N[C@H](C(=O)O)c4cc(O)cc(O)c4-c4cc3ccc4O)[C@H](O)c3ccc(c(Cl)c3)Oc3cc2cc(c3O[C@@H]2O[C@@H](CO)[C@@H](O)[C@@H](O)[C@H]2O[C@H]2C[C@](C)(N)[C@H](O)[C@H](C)O2)Oc2ccc(cc2Cl)[C@@H]1O	-3.7%	>57	1.0%	-0.7%
CC1=CC(=O)CC(C)(C)[C@@]1(O)/C=C\C(C)=C\C(=O)O	4.2%	>57	?	-0.8%
CN1CCC[C@@H]1c1cccnc1.O=C(O)c1ccccc1O.O=C([OH2+])c1ccccc1O.O=C([OH2+])c1ccccc1O.[Mn]	-12.3%[5.75 µM]	>57	?	-1.0%[5.75 µM]
CC(=O)NCc1ccc(-c2csc(N)n2)s1	-11.5%	>57	10µM*	13.5%
O=c1cc(-c2ccccc2Cl)c2c([nH]1)CCC2	3.98µM*[single pt active]	>57	3.6%	12.5%
COC(=O)C1=C(C)NC(C)=C(C(=O)OCCN(C)Cc2ccccc2)[C@@H]1c1cccc([N+](=O)[O-])c1	66.6%	>57	?	-1.4%
O=C(NCc1cccnc1)C1c2ccccc2C(=O)N1C1CCCC1 (configuration not stated)	3.98µM*[single pt active]	>57	-4.5%	13.7%
O=C(Nc1ccc(S(=O)(=O)NCc2ccccc2)cc1)Nc1ccc2c(c1)OCO2	10µM*	>57	?	-2.1%
O=C(O)[C@H]1C[C@H](C(=O)O)N1	3.6%	>57	?	0.1%
O=C(O)[C@H](/C=C\c1ccccc1)c1ccccc1	-13.0%[5.75 µM]	>57	?	-2.6%[5.75 µM]
Cn1c(C(=O)NCc2cccs2)cc2c(=O)n(C)c3ccccc3c21	3.98µM*[single pt active]	>57	-7.0%	9.4%
CCOC(=O)CCc1c(C)nc2cc(-c3ccccc3OC)[nH]n2c1=O	3.98µM*[single pt active]	>57	-5.9%	8.6%
SMILES	AmpC nodet inh	SmPrx2 inh	LT uptake inh	AmpC inh det
COc1cc(/C=C/c2ccccc2)oc(=O)c1	10.5%	nt	1.5%	18.3%
CC(=O)c1ccc(OCC(O)CN2C(C)CCCC2C)cc1 (configuration not stated)	3.98µM*[single pt active]	>57	-10.1%	12.1%
Fc1ccccc1N1CCN(CCCNc2ccc3nncn3n2)CC1	3.98µM*[single pt active]	>57	-14.1%	15.4%
O=C(Nc1ccc2nc(C3CC3)n(Cc3ccc(F)cc3)c(=O)c2c1)c1ccco1	37.6%	>57	-18.3%	3.0%
Cc1ccccc1NS(=O)(=O)c1ccc2[nH]cc(C(=O)N(C)Cc3ccco3)c(=O)c2c1	-14.4%	>57	6.2%	1.0%
Cc1cccc(CNc2ccnc(-c3cccc(C#N)c3)n2)c1	29.4%	>57	5.01µM*	-2.6%
O=C(NCc1ccco1)C1CCN(c2ccc(N3CCOCC3)nn2)CC1	3.98µM*[single pt active]	>57	5.1%	11.4%
CCc1ccc(NC(=O)Cn2c(SC)nc3ccccc32)cc1	47.2%	>57	?	5.0%
CC(C)COC(=O)c1ccccc1C(=O)OCC(C)C	-2.6%	nt	?	1.3%
C[N+](C)(C)c1ncnc2c1ncn2[C@@H]1CCCCO1	5.8%[5.75 µM]	>57	-2.6%[8 µM]	-5.4%[5.75 µM]
Nc1nc2ccc(S(=O)(=O)c3ccc4nc(N)sc4c3)cc2s1	12.6µM*	>57	-5.2%	-4.9%
COc1ccccc1N1CCN(CCCNC(=O)Nc2ccccc2)CC1	18.0%	>57	nt	-2.7%
COc1ccc(-c2nc(CS(=O)CC(=O)NCC3CCCO3)c(C)o2)cc1 (configuration not stated)	3.98µM*[single pt active]	>57	8.9%	11.6%
COc1ccc(OC)c(C2CC(=O)N3CN(c4ccc(C)c(Cl)c4)CSC3=C2C#N)c1 (configuration not stated)	-7.6%	>57	-15.1%	11.0%
COC(=O)c1ccccc1NC(=O)Nc1nnc(N2CCCCC2C)s1 (configuration not stated)	3.98µM*[single pt active]	>57	1.26µM*	11.6%
NC(=O)SCC(=O)Nc1ccc2ncccc2c1	5.4%[5.75 µM]	>11.4	1.3%[8 µM]	-2.0%[5.75 µM]
N#CC1=C2SCN(c3ccccc3)CN2C(=O)CC1c1cccs1 (configuration not stated)	-6.0%	>57	-12.8%	-4.7%
CCOC(=O)N1CCN(C(=O)C2CCCN(S(=O)(=O)c3cccnc3)C2)CC1 (configuration not stated)	3.98µM*[single pt active]	>57	1.3%	13.8%
Nc1nc(N)c2[nH]cnc2n1 (tested in a mixture with another compound)	-2.1%[5.75 µM]	>57	7.7%[8 µM]	-1.8%[5.75 µM]
O=C(c1ccc(NC2=NC3CS(=O)(=O)CC3S2)cc1)N1CCN(C(=O)c2ccco2)CC1 (configuration not stated)	3.98µM*[single pt active]	>57	-4.8%	11.6%
O=C(NCCN1C(=O)C2C3C=CC(C3)C2C1=O)NCc1ccccc1 (configuration not stated)	3.98µM*[single pt active]	>57	-5.5%	12.5%
Cc1cc(C)n(CCc2nc(-c3cc4ccccc4o3)cs2)n1	101.1%	>57	25.1µM*	-2.5%
CCOC(=O)OCC1OC(c2ccccc2)C=CC1OC(=O)OCC (configuration not stated)	nt	nt	-2.4%[8 µM]	nt
